Inconclusive results are not listed. Unmarked numbers belong to inactive results. Calls of active or inactive are those of the source. Calls follow the shape of the dose curve; as a rule, active = well fitted inhibition curve with a large enough effect; inconclusive = small, poorly fitted or top-dose-only effect, or effect the other way; inactive = flat fitted curve, though single readings scatter.
molecular target: Ubiquitin carboxyl-terminal hydrolase 2 (Homo sapiens) (UniProt O75604); experiment: Confirmation Assay for Inhibitors of Ubiquitin-specific Protease USP2a Using CHOP2 as the Reporter; conditions: USP2 core, Ub-CHOP2 coupled reporter fluorescence; series mostly up to 38.3 µM; activity change, negative = inhibition: at the top concentration; also: nearly all actives have a fitted effect of over 55% in size;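 as to activity change, negative = inhibition: plate controls were DMSO wells for no effect and full inhibition by NEM control for full effect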
Summary of the method: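 USP2 core (10 nM final) was preincubated with compound for 30 min at RT in Tris-HCl pH 8.0, CaCl2, beta-mercaptoethanol, CHAPS. Ub-CHOP2 and reporter substrate (25 nM final each) were added, and fluorescence (Ex 485/Em 531 nm) was read after 60 min.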
Potency is read from the fitted curve at half-maximal effect.

Ubiquitin carboxyl-terminal hydrolase 2 (Homo sapiens), sequence (O75604 whole entry, looked up): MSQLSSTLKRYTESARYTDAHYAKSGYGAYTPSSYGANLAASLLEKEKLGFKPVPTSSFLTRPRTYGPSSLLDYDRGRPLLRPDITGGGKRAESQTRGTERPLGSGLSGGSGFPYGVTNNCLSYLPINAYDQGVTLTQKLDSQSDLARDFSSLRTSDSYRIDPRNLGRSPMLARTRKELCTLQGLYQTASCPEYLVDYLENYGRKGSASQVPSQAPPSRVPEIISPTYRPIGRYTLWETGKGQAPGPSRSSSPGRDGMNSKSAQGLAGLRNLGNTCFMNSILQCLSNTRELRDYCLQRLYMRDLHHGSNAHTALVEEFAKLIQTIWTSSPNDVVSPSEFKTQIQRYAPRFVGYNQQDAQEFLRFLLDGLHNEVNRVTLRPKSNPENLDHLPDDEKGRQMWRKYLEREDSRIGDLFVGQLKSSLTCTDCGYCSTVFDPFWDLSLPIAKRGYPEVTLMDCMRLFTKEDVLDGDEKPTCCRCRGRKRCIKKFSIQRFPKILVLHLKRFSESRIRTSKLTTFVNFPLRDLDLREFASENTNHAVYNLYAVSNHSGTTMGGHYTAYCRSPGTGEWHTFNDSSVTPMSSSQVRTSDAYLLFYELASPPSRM

Compound	activity change, negative = inhibition [%]	Potency
O=C(CSc1nc2ccccc2c(=O)n1CC1CCCO1)NCc1ccccc1 (configuration not stated)	2.33	
CCOC(=O)N1CCN(C(=O)CN(c2ccc(C)c(C)c2)S(=O)(=O)c2ccccc2)CC1	-1.56	
CN(c1cccc(NC(=O)Nc2cccc(Cl)c2)c1)S(C)(=O)=O	0.956	
CCc1cc2c(=O)c(-c3nc4ccccc4n3C)coc2c(CN2CCCCC2C)c1O (configuration not stated)	0.458	
CC(=O)c1c(N2CCCC2)[nH]c(-c2ccccc2)nc1=S	3.15	
CCC(=O)Nc1c2c(nn1-c1ccc(F)cc1)CS(=O)C2 (configuration not stated)	-2.8	
COc1cccc(/C=N/n2c(SC)nnc2-c2ccccc2)c1O	1.92	
O=C(NN1C(=O)/C(=C/C=C/c2ccco2)SC1=S)c1ccncc1		13.1 µM (active)
Cc1ccc(C2=N/C(=C\c3c(C)nn(-c4ccccc4)c3N3CCCC3)C(=O)O2)cc1	5.3	
O=C(/C=N/O)NCc1cccnc1	0.699	
Nc1ccccc1S(=O)(=O)NC1=NCCCCC1	2.55	
O=C(c1ccccc1)N1CCN(C(=O)N2CCCCC2)CC1	-1.38	
Cc1ccc(C2=NC(=O)/C(=C/c3cc(O)c(O)c(Br)c3)S2)cc1		7.36 µM (active)
Cc1ccc2c(c1)c1c3n2CCN(C(=O)Cn2c(-c4ccccc4)noc2=O)C3CCC1 (configuration not stated)	-6.27	
COc1ccc(C(=O)COC(=O)c2ccccc2O)c(OC)c1	-16.9	
CN(C)CCCN1C(=O)C(=O)/C(=C(/O)c2ccncc2)C1c1cccnc1 (configuration not stated)	-0.824	
CCN(CC)CCNc1nc(-c2ccccc2)c2c(c1C#N)CC(C)(C)OC2	-2.42	
CC(C)C(=O)N=c1sc2cc(F)cc(F)c2n1C	1.36	
COc1ccc2nc(C)cc(SCC(=O)N/N=C/c3c(OC)ccc4ccccc34)c2c1	-0.136	
O=C(N/N=C1\CC(c2ccccc2)Oc2ccccc21)c1ccc(O)cc1 (configuration not stated)	1.02	
COc1ccc(-c2cc(C(F)(F)F)nc(S(C)(=O)=O)n2)cc1	-3.75	
COC(=O)CSc1nc2c(c(-c3ccco3)c1C#N)CCCC2	0.57	

From PubChem BioAssay AID493168 (National Center for Advancing Translational Sciences (NCATS), 2011)
